# Among all 2,400 compounds or so, about 580 (24%) were called active. These entries were drawn from the full list. A number with no mark means an inactive call.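 How the source made its calls: active means activity change at or above the mean plus 3 SD of buffer wells without dofetilide, per plate; inactive means the rest.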
# Target: Potassium voltage-gated channel subfamily KQT member 2 (Rattus norvegicus) (UniProt O88943)
# Assay: KCNQ2 potentiation in CHO cells – cell-based, FluxOR thallium flux, counter-screen for hERG block protector project, confirmation (AID 1942);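 further: normalized value minus buffer-control mean plus three SD of buffer wells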
# Conditions: FluxOR thallium flux fluorescence, at 10 µM, active compounds read high
# Sequence of Potassium voltage-gated channel subfamily KQT member 2 (Rattus norvegicus) (O88943 whole entry, looked up): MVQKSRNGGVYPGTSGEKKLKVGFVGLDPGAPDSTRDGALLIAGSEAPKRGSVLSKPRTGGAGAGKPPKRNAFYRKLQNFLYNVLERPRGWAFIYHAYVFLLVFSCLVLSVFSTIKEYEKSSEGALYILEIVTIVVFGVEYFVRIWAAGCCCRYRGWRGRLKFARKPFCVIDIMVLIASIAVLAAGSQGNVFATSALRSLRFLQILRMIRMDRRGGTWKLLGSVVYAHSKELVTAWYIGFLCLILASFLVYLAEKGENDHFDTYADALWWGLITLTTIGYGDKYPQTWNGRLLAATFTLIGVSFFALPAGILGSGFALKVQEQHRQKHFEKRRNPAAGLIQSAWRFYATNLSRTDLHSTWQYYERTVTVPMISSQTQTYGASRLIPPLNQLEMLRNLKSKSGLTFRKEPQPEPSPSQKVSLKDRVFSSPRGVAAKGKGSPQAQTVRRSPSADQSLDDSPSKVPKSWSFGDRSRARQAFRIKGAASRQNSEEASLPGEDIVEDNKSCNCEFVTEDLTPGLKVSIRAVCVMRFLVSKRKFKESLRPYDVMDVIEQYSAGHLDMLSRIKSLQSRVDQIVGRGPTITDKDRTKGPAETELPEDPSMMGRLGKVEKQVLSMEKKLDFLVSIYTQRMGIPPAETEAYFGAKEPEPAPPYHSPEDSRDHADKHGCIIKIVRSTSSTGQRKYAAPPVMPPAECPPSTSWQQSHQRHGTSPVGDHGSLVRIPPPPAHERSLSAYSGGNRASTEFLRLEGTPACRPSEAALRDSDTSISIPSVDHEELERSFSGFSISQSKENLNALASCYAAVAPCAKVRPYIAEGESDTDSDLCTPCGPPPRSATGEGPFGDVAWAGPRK
row,SMILES,"activity change, less the hit threshold"
1,CCOC(=O)C(=CNc1cc(C)ccc1[N+](=O)[O-])C(=O)OCC,-8.6%
2,COc1ccc(C(=O)CNc2ccccc2C#N)cc1,-15%
3,COc1ccc(-c2cc(C(=O)Nc3ccccc3SC)no2)cc1,-15.3%
4,CC1(OC(=O)C2CCCC2)C(=O)C=C2C=C(c3ccc(C#N)cc3)OC=C2C1=O (stereo unspecified),-18.1%
5,COc1ccc(OC)c(S(=O)(=O)Nc2ccc(O)c3ccccc23)c1,-22.3%
6,COc1cccc(/C=N/NC(=O)CSc2ccccc2C)c1O,-2.9%
7,CCOC(=O)C1=C(Cc2ccc(C)cc2)C(=O)c2ccccc2C1=O,-0.5%
8,CN(CC(=O)Nc1ccc(OC(F)(F)F)cc1)S(=O)(=O)c1cnc[nH]1,-18.2%
9,CCc1ccc(NC(=O)C(=O)NNC(=O)c2ccc(OC)cc2)cc1,100% (active)
10,Cc1ccc(C2c3c(-c4ccccc4O)n[nH]c3C(=O)N2Cc2ccncc2)cc1 (stereo unspecified),-18.8%
11,Cc1cccc(NC(=O)C(=O)NNC(=O)c2ccc(C(C)(C)C)cc2)c1,110% (active)
12,Cc1cc(C)cc(-n2nnc(C(=O)NCc3ccc4c(c3)OCO4)c2N)c1,-15.8%
13,CCOc1ccc(-c2c(=O)n(O)c3ccccc3[n+]2[O-])cc1,52% (active)
14,O=C(NC(=S)N1CCN(Cc2ccc3c(c2)OCO3)CC1)c1cccc(Br)c1,46.4% (active)
15,N#Cc1ccccc1OCCN1C(=O)c2ccccc2C1=O,-7.5%
16,CC1CCCC(C)N1S(=O)(=O)c1ccc(NC(=O)CCn2cnc3ccccc3c2=O)cc1 (stereo unspecified),-11.1%
17,O=C(OCc1ccc(F)cc1)c1cc(S(=O)(=O)N2CCCCC2)ccc1N1CCOCC1,-12.7%
18,COc1ccc(C(=O)Nc2ccc(-n3nncc3C(C)(C)C)cc2)cc1,17.5% (active)
19,CC(=O)Nc1ccccc1NC(=O)C/C(C)=N/NC(=O)c1ccc([N+](=O)[O-])c(Cl)c1,-19%
20,CCOc1ccc(/C=C2\CCc3ccccc3C2=O)cc1,-13.5%
21,O=[N+]([O-])c1ccc(Nc2ccc(Cl)cc2)nc1,3.5% (active)

row,SMILES,"activity change, less the hit threshold"
1,CCNC(=O)C/C(C)=N/NC(=O)C(=O)Nc1ccc(CC)cc1,4.9% (active)
2,O=C(NCc1cccnc1)c1ccc(NS(=O)(=O)c2ccc(F)cc2)cc1,-4.9%
3,Cc1[nH]c(-c2ccccn2)nc(=S)c1Cl,92% (active)
4,CCOc1ccc2nc(/N=C/c3c(C)[nH]n(-c4ccc(C)cc4)c3=O)sc2c1,102% (active)
5,Oc1ccc2[nH]cnc2c1CN1CCCCC1,-16.5%
6,Cc1ccc(/C(O)=C2\C(=O)C(=O)N(Cc3cccnc3)C2c2ccccc2[N+](=O)[O-])cc1 (stereo unspecified),-16%
7,CC1(C)CC2CC(C)(CN2C(=S)NC(=O)c2ccccc2Cl)C1 (stereo unspecified),23.3% (active)
8,CCc1nnc(NC(=O)C2CCCCN2S(=O)(=O)c2ccccc2)s1 (stereo unspecified),-11.7%
9,COC(=O)c1ccc(CSc2ncnc3sc(C)c(C)c23)o1,-6.5%
10,Cc1ccc2c(Cl)cc(Cl)c(OCC(=O)NC3CCS(=O)(=O)C3)c2n1 (stereo unspecified),-23.4%
11,Cc1ccc(/C=N/N2C(=O)c3ccccc3NC2c2ccc(C)cc2)cc1 (stereo unspecified),-15.6%
12,COC(=O)c1cc2sc(Cl)cc2n1CC(=O)NCC1CCCO1 (stereo unspecified),-16.1%
13,N#Cc1cc(-c2ccccc2)nnc1Oc1ccccc1,-14.7%
14,c1ccc2oc(-c3nn4c(Cn5cnc6ccccc65)nnc4s3)cc2c1,-19.1%
15,COC(=O)CSc1nc(N2CCCCC2)c2c(c1C#N)CCCC2,-6.4%
16,O=C(c1n[nH]c2c1CCCC2)n1ccnc1,-12.7%
17,CCOC(=O)c1nnsc1NC(C)=O,-19.7%
18,COc1ccc(-c2c(C#N)c(SCC(=O)c3cc4ccccc4oc3=O)nc(C)c2C(=O)Nc2ccccc2)cc1,-11.8%
19,Cc1cc(C)cc(NC(=O)N2CCCC2C(=O)Nc2ccc(-n3cnnn3)c(C)c2)c1 (stereo unspecified),-19%
20,COc1cc(OC)cc(C(=O)NC(=S)Nc2ccc(NC(=O)c3ccco3)cc2)c1,-20.6%
21,Cn1c2ccccc2c(=O)c2c(=O)n(Cc3ccco3)c(-c3ccc(Cl)cc3Cl)nc21,-29.7%

row,SMILES,"activity change, less the hit threshold"
1,CCC1CCCCN1C(=S)NC(=O)c1ccc([N+](=O)[O-])cc1 (stereo unspecified),32.5% (active)
2,N#Cc1ccc(-c2nc3cc(Cl)ccc3c(=O)n2O)cc1,1.6% (active)
3,CC1CCN(C(=S)NC(=O)c2ccc(C(C)(C)C)cc2)CC1,10.7% (active)
4,C=CCn1c(SCc2ccc(C(=O)O)cc2)nc2sc(C)c(C)c2c1=O,46.6% (active)
5,COc1ccc(/C=C/C(=O)NC(=S)NNC(=O)c2cccs2)cc1,-21.3%
6,CNC(=O)COC(=O)c1cccc(S(=O)(=O)N2CCN(c3ccc(F)cc3)CC2)c1,-11.1%
7,CCN(CC)C(=S)NC(=O)c1ccc(OC)c(Br)c1,-11%
8,CS(=O)(=O)Nc1cccc(-c2cn3ccccc3n2)c1,-6.5%
9,Cc1ccc(C(=O)Nc2nc(=O)n(C)s2)cc1,-12%
10,COc1ccc(C(=O)NC(=S)N(Cc2ccccc2)Cc2ccccc2)cc1,28.4% (active)
11,O=C(CNC1CCCCCC1)Nc1ccccc1N1CCOCC1,-21.6%
12,O=C(NC(=S)NCc1ccccc1)c1ccc(Br)o1,70.4% (active)
13,CC(C)(C)OC(=O)NCCCC(CCCNC(=O)OC(C)(C)C)C(=O)O,-22.6%
14,COc1ccc(CCNC(=O)C2CCCN(S(C)(=O)=O)C2)cc1 (stereo unspecified),-23.4%
15,O=S(=O)(Nc1cccc(-n2cnnn2)c1)c1ccc(Cl)nc1,-9%
16,CC(C)[C@H](NC(=O)OC(C)(C)C)C(=O)NCC1CCC(C(=O)N[C@@H](Cc2ccccc2)C(=O)O)CC1 (stereo partly specified),-10.4%
17,COc1cc(S(=O)(=O)n2cnc(C)c2)ccc1Cl,-21.2%
18,CC(=O)N1C(=O)/C(=C2\SC(=S)N(NC(=O)c3ccc(O)cc3)C2=O)c2ccccc21,-12.5%
19,Oc1c(N=NC(=S)Nc2ccccc2F)c2ccccc2n1Cc1ccccc1Cl,-10%

# From PubChem BioAssay AID1942 (Johns Hopkins Ion Channel Center, 2009)
